Assay results taken from PubChem BioAssay (Tox21).
Inconclusive results are not listed. The source made the active and inactive calls. The call rests on the fitted dose curve; in most records, active means well fitted curve in the direction sought with a large enough effect in the repeat runs; inconclusive means weak or mixed curves; inactive means no such curve, though single readings can be large; an effect the other way counts as inactive or inconclusive.

Tests used:
[1] = A CellTox Green Cytotoxicity Assay to monitor cytotoxicity in HEK293 cells - 40 hour (AID 1224871); further: nearly all actives have a fitted effect of over 45% in size
How it was run: (§1)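 Homogeneous no-lysis format: HEK293 cell suspension mixed with CellTox Green reagent, seeded, incubated 5 h at 37 C/5% CO2, then dosed by pintool with compound in DMSO.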

[2] = qHTS RealTime-Glo MT Cell Viability Assay in HEK293 cells - 16 hour (AID 1224872); further: top concentration of the series differs between compounds; nearly all actives have a fitted effect of over 50% in size
How it was run: (§2)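 Assay medium contained NanoLuc luciferase plus cell-permeant prosubstrate, added with HEK293 cells at 600 cells/well. After 5 h at 37 C/5% CO2 compounds were added; plates stayed at 37 C for 40 h with serial luminescence reads.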

[3] = qHTS RealTime-Glo MT Cell Viability Assay in HepG2 cells - 8 hour (AID 1224873); further: nearly all actives have a fitted effect of over 55% in size
How it was run: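 HepG2 cells (600/well) mixed with RealTime-Glo MT reagent, settled 5 h at 37 C/5% CO2 before compound addition. Nonlytic NanoLuc luminescence from viable-cell prosubstrate reduction read repeatedly during 40 h treatment at 37 C.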

[4] = A CellTox Green Cytotoxicity Assay to monitor cytotoxicity in HEK293 cells - 24 hour (AID 1224875); further: series mostly up to about 77 µM; nearly all actives have a fitted effect of over 45% in size
How it was run: as §1

[5] = A CellTox Green Cytotoxicity Assay to monitor cytotoxicity in HepG2 cells - 16 hour (AID 1224876); further: nearly all actives have a fitted effect of over 45% in size
How it was run: (§3)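 Fluorescent DNA-binding dye, 600 HepG2 cells/well, 5 h preincubation then compound in DMSO; same plates read at 0–40 h, 37 C.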

[6] = qHTS RealTime-Glo MT Cell Viability Assay in HepG2 cells - 32 hour (AID 1224877); further: nearly all actives have a fitted effect of over 55% in size
How it was run: (§4)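 qHTS, HepG2, 600 cells/well, RealTime-Glo (NanoLuc + prosubstrate) added with cells; 5 h preincubation; DMSO compound addition; 37 C; luminescence at 0/8/16/24/32/40 h.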

[7] = A CellTox Green Cytotoxicity Assay to monitor cytotoxicity in HepG2 cells - 40 hour (AID 1224879); further: nearly all actives have a fitted effect of over 40% in size
How it was run: as §3

[8] = qHTS RealTime-Glo MT Cell Viability Assay in HEK293 cells - 0 hour (AID 1224880); further: top concentration of the series differs between compounds; nearly all actives have a fitted effect of over 45% in size
How it was run: (§5)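 Measured as luminescence from the same continuously cultured HEK293 wells at successive time points (0, 8, 16, 24, 32, 40 h) after compound addition. Reagent present from seeding; dosing at 5 h; incubation 37 C.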

[9] = A CellTox Green Cytotoxicity Assay to monitor cytotoxicity in HEK293 cells - 32 hour (AID 1224881); further: nearly all actives have a fitted effect of over 40% in size
How it was run: as §1

[10] = A CellTox Green Cytotoxicity Assay to monitor cytotoxicity in HEK293 cells - 8 hour (AID 1224884); further: nearly all actives have a fitted effect of over 35% in size
How it was run: as §1

[11] = qHTS RealTime-Glo MT Cell Viability Assay in HEK293 cells - 24 hour (AID 1224886); further: top concentration of the series differs between compounds; nearly all actives have a fitted effect of over 50% in size
How it was run: as §2

[12] = A CellTox Green Cytotoxicity Assay to monitor cytotoxicity in HEK293 cells - 16 hour (AID 1224888); further: nearly all actives have a fitted effect of over 35% in size
How it was run: as §1

[13] = qHTS RealTime-Glo MT Cell Viability Assay in HepG2 cells - 0 hour (AID 1224889); further: nearly all actives have a fitted effect of over 50% in size
How it was run: as §4

[14] = A CellTox Green Cytotoxicity Assay to monitor cytotoxicity in HepG2 cells - 8 hour (AID 1224890); further: nearly all actives have a fitted effect of over 45% in size
How it was run: as §3

[15] = qHTS RealTime-Glo MT Cell Viability Assay in HEK293 cells - 40 hour (AID 1224874); settings: RealTime-Glo luminescence; max response: stronger effect = lower value; further: nearly all actives have a fitted effect of over 50% in size
How it was run: as §5

[16] = A CellTox Green Cytotoxicity Assay to monitor cytotoxicity in HepG2 cells - 24 hour (AID 1224878); further: nearly all actives have a fitted effect of over 45% in size
How it was run: as §3

[17] = A CellTox Green Cytotoxicity Assay to monitor cytotoxicity in HepG2 cells - 0 hour (AID 1224882); further: nearly all actives have a fitted effect of over 35% in size
How it was run: as §3

[18] = A CellTox Green Cytotoxicity Assay to monitor cytotoxicity in HepG2 cells - 32 hour (AID 1224883); further: nearly all actives have a fitted effect of over 50% in size
How it was run: as §3

[19] = qHTS RealTime-Glo MT Cell Viability Assay in HepG2 cells - 16 hour (AID 1224885); further: nearly all actives have a fitted effect of over 50% in size
How it was run: as §4

[20] = qHTS RealTime-Glo MT Cell Viability Assay in HEK293 cells - 8 hour (AID 1224887)
How it was run: as §5
On the % scale 0 is the no-effect control and ±100 the full control effect.

CCN(CC)CCOC(=O)C(C)(c1ccccc1)c1ccccc1
inactive: Potency [1] | Potency [2] | Potency [3] | Potency [4] | Potency [5] | Potency [6] | Potency [7] | outcome [8] | Potency [9] | Potency [10] | Potency [11] | Potency [12] | Potency [13] | Potency [14]

CCOC(=O)C(c1c(O)c2ccccc2oc1=O)c1c(O)c2ccccc2oc1=O
inactive: Potency [1] | Potency [2] | Potency [3] | max response [15] 4.14% | Potency [5] | Potency [6] | Potency [16] | Potency [7] | Potency [9] | outcome [17] | Potency [18] | Potency [10] | Potency [19] | Potency [11] | Potency [20] | Potency [12] | Potency [14]

Cc1cccc(C#N)c1
inactive: Potency [1] | Potency [2] | Potency [3] | max response [15] 6.99% | Potency [5] | Potency [6] | Potency [16] | Potency [7] | outcome [8] | Potency [9] | outcome [17] | Potency [18] | Potency [10] | Potency [19] | Potency [11] | Potency [20] | Potency [12] | Potency [14]

Nc1cc2c3c(c1)C(c1ccccc1)=N[C@@H](NC(=O)c1cccnc1)C(=O)N3CC2
inactive: Potency [1] | Potency [2] | Potency [3] | max response [15] -6.57% | Potency [5] | Potency [6] | Potency [16] | Potency [7] | outcome [8] | Potency [9] | outcome [17] | Potency [10] | Potency [19] | Potency [11] | Potency [20] | Potency [12] | Potency [13] | Potency [14]

O=CNC(N1CCN(C(NC=O)C(Cl)(Cl)Cl)CC1)C(Cl)(Cl)Cl (centres undefined)
inactive: Potency [1] | Potency [2] | Potency [3] | max response [15] -2.73% | Potency [5] | Potency [6] | Potency [16] | Potency [7] | outcome [8] | Potency [9] | outcome [17] | Potency [18] | Potency [11] | Potency [12] | Potency [13] | Potency [14]

NC1=NC(=O)C(c2ccccc2)O1 (centres undefined)
inactive: Potency [1] | Potency [2] | Potency [3] | max response [15] 1.11% | Potency [5] | Potency [6] | Potency [16] | Potency [7] | outcome [8] | Potency [9] | outcome [17] | Potency [18] | Potency [19] | Potency [11] | Potency [20] | Potency [12] | Potency [13] | Potency [14]

CCN(CC)C(=O)[C@@H]1C=C2c3cccc4[nH]cc(c34)C[C@H]2N(C)C1
inactive: Potency [1] | Potency [2] | Potency [3] | Potency [4] | Potency [5] | Potency [6] | Potency [16] | Potency [7] | outcome [8] | Potency [9] | outcome [17] | Potency [19] | Potency [20] | Potency [12] | Potency [13] | Potency [14]

CS(=O)(=O)c1cc(C(F)(F)F)ccc1C(=O)c1cnoc1C1CC1
inactive: Potency [1] | Potency [2] | Potency [3] | max response [15] -3.5% | Potency [5] | Potency [6] | Potency [16] | Potency [7] | outcome [8] | Potency [9] | outcome [17] | Potency [18] | Potency [19] | Potency [11] | Potency [20] | Potency [12] | Potency [14]
